Measurements reported in paper PMC5540273 (PLoS ONE, 2017).
“And” between values parts separate entries of the source, which are not always exact repeats. Identical values can stand only once. Like-named read-outs stand apart in the source and are kept apart here.

Tests used:
DDR2 = details: concentration: 1 μM, replicates: in singlicate, n = 1
DLK = test system: T1, DLK; details: concentration: 1 μM, replicates: in singlicate, n = 1
T1 construct: gene MAP3K12

DMPK2 = test system: T2, DMPK2; details: concentration: 1 μM, replicates: in singlicate, n = 1
T2 construct: gene CDC42BPG

DMPK = details: concentration: 1 μM, replicates: in singlicate; n = 1
DRAK1 = test system: T3, DRAK1; details: concentration: 1 μM, replicates: in singlicate; n = 1
T3 construct: gene STK17A

DRAK2 = test system: T4, DRAK2; details: concentration: 1 μM, replicates: in singlicate, n = 1
T4 construct: gene STK17B

DYRK1A = details: concentration: 1 μM, replicates: in singlicate; n = 1
DYRK1B = details: concentration: 1 μM, replicates: in singlicate, n = 1
DYRK2 = details: concentration: 1 μM, replicates: in singlicate; n = 1
EGFR = details: concentration: 1 μM, replicates: in singlicate, n = 1
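Further: KINOMEscan kinase panel screen.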

SMILES | %Inh (DDR2) [%] | %Inh (DLK) [%] | %Inh (DMPK2) [%] | %Inh (DMPK) [%] | %Inh (DRAK1) [%] | %Inh (DRAK2) [%] | %Inh (DYRK1A) [%] | %Inh (DYRK1B) [%] | %Inh (DYRK2) [%] | %Inh (EGFR) [%] | %Inh (DDR2; 1 µM) | %Inh (DLK; 1 µM) | %Inh (DMPK2; 1 µM) | %Inh (DRAK2; 1 µM) | %Inh (DYRK1B; 1 µM) | %Inh (EGFR; 1 µM)
COc1ccc(NC(=O)Nc2ccc(C)c(-c3ccc(C(=O)Nc4ccncc4)cc3)c2)cc1 [GSK1398475] | 44 | 0 | 6 | 0 | 5 | 8 | 2 | 0 | 6 | 33 |  |  |  |  |  | 
COc1cc2c(Nc3cccc(NC(=O)c4ccccc4)c3)ncnc2cc1OCCCN1CCOCC1 [GSK223810] | 16 | 13 | 0 | 0 | 11 | 0 | 0 | 15 | 33 | 87 |  |  |  |  |  | 
C[C@@H]1CCN(C(=O)CO)C[C@@H]1N(C)c1ncnc2[nH]ccc12 | 0 | 0 | 0 | 8 | 3 | 13 | 0 | 0 | 0 | 1 |  |  |  |  |  | 
FC(F)(F)c1cc(Nc2nccc(-c3c(-c4ccc(Cl)cc4)nn4ncccc34)n2)ccc1Cl [GW829351] | 30 | 0 | 19 | 0 | 0 | 0 | 0 | 0 | 0 | 24 |  |  |  |  |  | 
Nc1nc(-c2ccc3c(N)n[nH]c3c2)cc(N2CCCCC2)n1 [GSK2228768] | 0 | 0 | 0 | 0 | 93.1 | 11 | 18 | 0 | 58 | 3 |  |  |  |  |  | 
COc1ccc(-c2nc3n(c2-c2ccncc2)CCC3)cc1 [SKF-104493] |  |  |  | 0 | 0 |  | 0 |  | 0 |  | 31% and 51% | 0% and 20% | 0% and 15% | 2% and 0% | 0% and 5% | 0% and 15%
Nc1nc(-c2ccc3c(N)n[nH]c3c2)cc(N2CCC[C@@H](C(=O)Nc3ccccc3)C2)n1.O=C(O)C(F)(F)F.O=C(O)C(F)(F)F [GSK2288359] | 7 | 0 | 15 | 0 | 55 | 0 | 0 | 14 | 32 | 24 |  |  |  |  |  | 
CC(C)(C)c1ccc(-n2cnc3c(N)ncnc32)cc1 [SKF-97263] | 13 | 0 | 0 | 0 | 85 | 5 | 15 | 21 | 3 | 38 |  |  |  |  |  | 
c1ccc(-c2ccc3c(-c4ccnc(Nc5ccc6c(c5)OCCO6)n4)cnn3n2)cc1 [GW818941] | 26 | 0 | 0 | 20 | 15 | 0 | 8 | 16 | 0 | 14 |  |  |  |  |  | 
O=C(CCO)NCCn1ccc2ncnc(Nc3ccc(Oc4cccc(C(F)(F)F)c4)c(Cl)c3)c21 | 0 | 0 | 0 | 0 | 0 | 0 | 0 | 12 | 0 | 100 |  |  |  |  |  | 
CS(=O)(=O)CCNCc1ccc(-c2ccc3ncnc(Nc4ccc(OCc5ccccc5)c(Cl)c4)c3c2)o1.Cl [GW574783] | 39 | 25 | 2 | 16 | 16 | 0 | 0 | 0 | 0 | 100 |  |  |  |  |  | 
Cc1cc(N2CCC(NS(=O)(=O)c3ccc(F)cc3)CC2)nc(Nc2cccc(C#N)c2)n1.O=C(O)C(F)(F)F [GSK1653537] | 7 | 47 | 0 | 0 | 3 | 0 | 32 | 97.7 | 5 | 50 |  |  |  |  |  | 
CC(=O)Nc1n[nH]c2ncc(-c3ccccc3)cc12 [SB-548492] | 11 | 0 | 0 | 0 | 20 | 0 | 32 | 0 | 24 | 3 |  |  |  |  |  | 
CN1c2ccc(-c3ccc(C(=O)NCCO)cc3)cc2-c2[nH]ncc2S1(=O)=O | 0 | 29 | 7 | 0 | 24 | 29 | 47 | 49 | 31 | 0 |  |  |  |  |  | 
Cl.Fc1ccccc1COc1ccc(Nc2ncnc3ccc(-c4nnc(C(F)(F)F)o4)cc23)cc1Cl [GW424170] | 18 | 11 | 11 | 0 | 4 | 0 | 4 | 0 | 11 | 99.4 |  |  |  |  |  | 
Cc1ccc(NC(=O)c2cccc(C#N)c2)cc1-c1ccc(C(=O)Nc2ccncc2)cc1 [GSK1398463] | 82 | 0 | 6 | 0 | 0 | 1 | 31 | 19 | 19 | 36 |  |  |  |  |  | 
COc1ccc(Nc2nccc(N3CCC(NC(=O)Nc4ccc5c(c4)OCO5)C3)n2)cc1 (stereo not drawn) [GSK1379745] | 21 | 35 | 20 | 0 | 0 | 0 | 8 | 5 | 7 | 25 |  |  |  |  |  | 

SMILES | %Inh (DDR2) [%] | %Inh (DLK) [%] | %Inh (DMPK2) [%] | %Inh (DMPK) [%] | %Inh (DRAK1) [%] | %Inh (DRAK2) [%] | %Inh (DYRK1A) [%] | %Inh (DYRK1B) [%] | %Inh (DYRK2) [%] | %Inh (EGFR) [%] | %Inh (DDR2; 1 µM) | %Inh (DLK; 1 µM) | %Inh (DMPK2; 1 µM) | %Inh (DRAK2; 1 µM) | %Inh (DYRK1B; 1 µM) | %Inh (EGFR; 1 µM)
COc1cc2ncnc(Nc3ccc(OCc4ccccc4Br)c(Cl)c3)c2cc1OC.Cl [GI261590] | 18 | 3 | 7 | 0 | 9 | 0 | 10 | 0 | 0 | 99.9 |  |  |  |  |  | 
O=C(Nc1ccccc1)Nc1ccc(Oc2ccc3nccn3n2)cc1 | 100 | 18 | 0 | 6 | 0 | 0 | 0 | 30 | 70 | 23 |  |  |  |  |  | 
Cl.c1ccc(Cn2ccc3cc(Nc4ncnc5ccccc45)ccc32)cc1 [GW275568] | 16 | 6 | 5 | 0 | 0 | 0 | 4 | 0 | 9 | 100 |  |  |  |  |  | 
Clc1ccc(-c2cc(-c3c[nH]nc3-c3ccccn3)ccn2)cc1 [GW681251] | 7 | 92.9 | 0 | 0 | 0 | 0 | 11 | 0 | 0 | 24 |  |  |  |  |  | 
COc1ccc(NC(=O)c2ccc(-c3cc(-c4nnc(C)o4)ccc3C)cc2)cc1 [GW595885] | 9 | 18 | 0 | 0 | 0 | 0 | 20 | 0 | 4 | 14 |  |  |  |  |  | 
FC(F)(F)c1ccc(-c2nn3ncccc3c2-c2ccnc(Nc3cccc(C(F)(F)F)c3)n2)cc1 [GW828205] | 25 | 7 | 0 | 7 | 0 | 18 | 0 | 41 | 31 | 11 |  |  |  |  |  | 
Fc1ccc(Nc2nccc(-c3c(-c4ccc(Cl)cc4)nn4ncccc34)n2)cc1F [GW829058] | 18 | 20 | 0 | 21 | 5 | 0 | 0 | 11 | 40 | 24 |  |  |  |  |  | 
CN1CCC(n2cnc(-c3ccc(F)cc3)c2-c2ccnc(NC3CCNCC3)n2)CC1 [SB-229482] | 0 | 0 | 18 | 22 | 0 | 0 | 0 | 23 | 6 | 17 |  |  |  |  |  | 
Nc1nccc2scc(-c3ccc4c(c3)CCN4C(=O)Cc3cc(F)ccc3F)c12 [GSK2587663] | 1 | 21 | 13 | 0 | 3 | 5 | 0 | 12 | 5 | 21 |  |  |  |  |  | 
O=C(Nc1n[nH]c2nc(-c3ccco3)c(Br)cc12)c1ccc(CN2CCCC2)cc1.O=C(O)[C@H](O)[C@@H](O)C(=O)O [SB-742352] | 0 | 0 | 0 | 0 | 42 | 20 | 0 | 0 | 14 | 8 |  |  |  |  |  | 
COC(=O)c1c(-c2ccccc2)c2cc(Cl)ccc2c(=O)n1Cc1ccc(S(C)(=O)=O)cc1 | 5 | 0 | 0 | 0 | 0 | 3 | 17 | 10 | 44 | 6 |  |  |  |  |  | 
Cl.Cl.c1ccc(-c2cc3ccncc3cc2OC2CCNCC2)cc1 [GSK1122999] | 0 | 31 | 18 | 0 | 21 | 0 | 13 | 15 | 21 | 23 |  |  |  |  |  | 
Cc1ccc(O)cc1Nc1cc(C(F)(F)F)nc2ccc(-c3ccncc3)cc12 [GW630823] | 0 | 0 | 4 | 0 | 21 | 11 | 0 | 7 | 0 | 15 |  |  |  |  |  | 
N#Cc1ccc(Oc2ccc(Nc3ncnc4cc[nH]c34)cc2Cl)cc1 | 0 | 0 | 4 | 0 | 32 | 1 | 1 | 15 | 0 | 96.7 |  |  |  |  |  | 
C[C@H]1CC[C@@H](C(=O)Nc2ccccc2)CN1c1cc(-c2ccc3c(N)n[nH]c3c2)nc(N)n1 [GSK2283293] | 5 | 25 | 11 | 0 | 97.9 | 64 | 17 | 0 | 7 | 30 |  |  |  |  |  | 
CCc1nc(-c2cccc(C)c2)c(-c2ccnc(NC(=O)c3ccccc3)c2)s1 | 1 | 6 | 8 | 0 | 0 | 0 | 18 | 50 | 10 | 24 |  |  |  |  |  | 
